We go through seven molecules from PubChem BioAssay (NCI).

Among the test systems are NCI-H23 lung; NCI-H322M lung; HOP-62 NSCLC; NCI-H460 lung; HOP-92 NSCLC; NCI-H522 lung; A549/ATCC NSCLC; 786-0 renal; COLO 205 colon; DU-145 prostate; K-562 leukemia; MALME-3M melanoma; MDA-MB-231 breast; RXF 393 renal; SF-268 CNS; SF-295 CNS; SF-539 CNS; UACC-257 melanoma; M14 melanoma.
Holding throughout (assay): NCI-60 one-dose screen, 48 h (100 = growth as untreated, 0 = no growth, -100 = all killed)
What all share (conditions): 10 µM unless noted

SMILES strings stand for the structures. Compounds without any hit were thinned out: in the full panel of roughly 83,000, 20% have a hit.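 Single-dose data. Exposure time 48 hours. Values below 10 considered active.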 Unmarked numbers belong to inactive results. Calls of active or inactive are those of the source.

As for `COc1cc(/C=C/c2cc(/C=C/c3ccc(O)c(OC)c3)n(-c3ccccc3)c(=O)n2)ccc1O`, the growth is 78.4% with NCI-H23 lung; 86.8% in the assay on NCI-H322M lung; 85.8% in the assay on HOP-62 NSCLC; 91% with NCI-H460 lung; 78.8% in the assay with HOP-92 NSCLC; 68.2% in the assay on NCI-H522 lung. The growth with A549/ATCC NSCLC is 90.6%; with 786-0 renal it was 85.1%; in the assay on COLO 205 colon, 71.3%; in the assay on DU-145 prostate, 86.7%; in the assay with K-562 leukemia it was 53.9%; in the assay on MALME-3M melanoma it was 90.4%. For the same molecule, the growth in the assay on MDA-MB-231 breast was 61.4%; with RXF 393 renal it was 68.3%; with SF-268 CNS, 72.3%; in the assay on SF-295 CNS, 88%; with SF-539 CNS, 79.5%; in the assay with UACC-257 melanoma it was 88.9%. In the assay on M14 melanoma, the growth was 85.7%.

On to `COC(=O)[C@]12CC[C@@H](C)[C@H](C)[C@@H]1C1=CC[C@@H]3[C@@]4(C)C[C@@H](OC(C)=O)[C@H](O)[C@@](C)(CO)[C@@H]4[C@H](O)C[C@@]3(C)[C@]1(C)CC2`, for which the growth with NCI-H23 lung is -82% (active); with HOP-62 NSCLC, -89.8% (active); in the assay on NCI-H460 lung it was -72.6% (active); with HOP-92 NSCLC it was -87.7% (active); in the assay with NCI-H522 lung, -90.3% (active); in the assay with A549/ATCC NSCLC it was -88.3% (active). The growth in the assay with 786-0 renal was -77.3% (active); in the assay on COLO 205 colon, -87.8% (active); in the assay on DU-145 prostate, -100% (active); with K-562 leukemia, -62.7% (active); in the assay on MALME-3M melanoma, -69.1% (active); in the assay on MDA-MB-231 breast, -62.3% (active). The growth in the assay on RXF 393 renal is -88.9% (active); in the assay with SF-268 CNS it was -84% (active); with SF-295 CNS, -92.2% (active); in the assay with SF-539 CNS, -90% (active); in the assay with M14 melanoma, -69.1% (active).

Turning to `COC(=O)[C@]12CC[C@@H](C)[C@H](C)[C@@H]1C1=CC(=O)[C@@H]3[C@@]4(C)C[C@@H](OC(C)=O)[C@H](OC(C)=O)[C@@](C)(COC(C)=O)[C@@H]4C(=O)C[C@@]3(C)[C@]1(C)CC2`, the growth is 45.4% with NCI-H23 lung; 82.6% in the assay on NCI-H322M lung; 58.2% with HOP-62 NSCLC; 32.4% with NCI-H460 lung; 18.1% in the assay on HOP-92 NSCLC; 47.6% in the assay with NCI-H522 lung. Besides, the growth in the assay on A549/ATCC NSCLC is 42.5%; in the assay with 786-0 renal, 68.5%; in the assay with COLO 205 colon, 39.5%; with DU-145 prostate it was 73%; in the assay on MALME-3M melanoma, 44.6%; in the assay on MDA-MB-231 breast it was 41.6%. Besides, the growth in the assay on RXF 393 renal is 64.5%; in the assay on SF-268 CNS, 73.8%; with SF-295 CNS, 51.6%; with SF-539 CNS it was 72.3%; in the assay on M14 melanoma, 29.5%.

On to `C=C(C)[C@@H]1CC[C@]2(CN)CC[C@]3(C)[C@H](CC[C@@H]4[C@@](C)(CCCN)[C@H](C(=C)C)CC[C@]43C)[C@@H]12`, for which the growth was 91.1% in the assay with NCI-H23 lung; 90.2% in the assay on NCI-H322M lung; 90.6% in the assay with HOP-62 NSCLC; 94.7% in the assay on NCI-H460 lung; 67.4% with HOP-92 NSCLC; 94% in the assay on NCI-H522 lung. Also, the growth in the assay with A549/ATCC NSCLC was 82.7%; with 786-0 renal it was 81.8%; in the assay with COLO 205 colon, 34.5%; in the assay with DU-145 prostate it was 94.8%; with K-562 leukemia, 1.94% (active); with MALME-3M melanoma, 80.2%. In addition, the growth in the assay with MDA-MB-231 breast is 92.8%; in the assay on RXF 393 renal, 79%; in the assay with SF-268 CNS, 79.9%; with SF-295 CNS it was 101%; in the assay on SF-539 CNS it was 90.4%; in the assay with UACC-257 melanoma, 99.7%. The growth in the assay on M14 melanoma is 75.2%.

In the case of `CC(C)(C)c1cc(-n2c(-c3ccc(Cl)cc3)nc3cc(C(=O)Nc4ccc(Cl)cc4)ccc32)n[nH]1`, the growth with NCI-H23 lung was 32.8%; in the assay on NCI-H322M lung, 82%; in the assay with HOP-62 NSCLC, 83.6%; with NCI-H460 lung, 39.6%; with HOP-92 NSCLC, 38.1%; in the assay with NCI-H522 lung, 56.9%. In addition, the growth with A549/ATCC NSCLC is 51.1%; with 786-0 renal it was 67.4%; in the assay with COLO 205 colon, 51.8%; in the assay with DU-145 prostate it was 79.8%; in the assay with K-562 leukemia, 41.2%; in the assay with MALME-3M melanoma it was 75.4%. Also, the growth is 79.8% in the assay with MDA-MB-231 breast; 65.7% in the assay on RXF 393 renal; 69.7% in the assay with SF-268 CNS; -2.36% (active) with SF-295 CNS; 82.9% with SF-539 CNS; 81.1% with UACC-257 melanoma. Moreover, the growth in the assay on M14 melanoma was 62.7%.

Take `O=C1C(Cl)=C(Nc2ccc(S(=O)(=O)c3ccc(NC4=C(Cl)C(=O)c5ccccc5C4=O)cc3)cc2)C(=O)c2ccccc21`: the growth in the assay on NCI-H23 lung is -12.9% (active); in the assay on NCI-H322M lung, 64.5%; with HOP-62 NSCLC, 36.1%; in the assay with NCI-H460 lung, 37.2%; in the assay with HOP-92 NSCLC it was -26.2% (active); in the assay with NCI-H522 lung, -67.4% (active). Also, the growth was 74% in the assay on A549/ATCC NSCLC; 26.4% in the assay with 786-0 renal; -54.9% (active) with COLO 205 colon; -15.1% (active) with DU-145 prostate; 8.57% (active) with K-562 leukemia; -48.5% (active) in the assay on MALME-3M melanoma. For the same molecule, the growth with MDA-MB-231 breast was 45.4%; in the assay with RXF 393 renal, -96% (active); in the assay with SF-268 CNS it was -56.3% (active); with SF-295 CNS, 34.1%; in the assay on SF-539 CNS, 1.36% (active); in the assay with UACC-257 melanoma it was -81.3% (active). Moreover, the growth in the assay with M14 melanoma was -57.6% (active).

As to `Nc1c(Cl)cc(N=Nc2ccccc2)cc1Cl`, the growth is 88% with NCI-H23 lung; 91.4% in the assay on HOP-62 NSCLC; 65.1% in the assay on NCI-H460 lung; 57.7% in the assay on HOP-92 NSCLC; 96.8% in the assay with NCI-H522 lung; 88.2% in the assay on A549/ATCC NSCLC. Besides, the growth in the assay on 786-0 renal was 101%; in the assay on COLO 205 colon, 97.5%; in the assay on DU-145 prostate, 101%; in the assay with K-562 leukemia, 92.5%; in the assay with MDA-MB-231 breast, 84.2%; with RXF 393 renal, 108%. The growth with SF-268 CNS is 102%; in the assay on SF-295 CNS it was 89.7%; in the assay on SF-539 CNS it was 103%; in the assay with UACC-257 melanoma, 100%; in the assay with M14 melanoma it was 105%.
